Screens (PubChem)
The full list was thinned out, with hits kept by preference.
miR-122 inh: raises miR-122 sensor activity in Huh7 cells; 340,000 compounds, 0.14% hits; activation, % at 12.5 µM; Huh7 psiCHECK-miR122 Renilla luciferase sensor, 48 h; AID 623901;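 active means mean activation of 30% or more, with every replicate also reaching 30%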;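 further: higher luciferase signal means stronger suppression of miR-122 activity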
Hits are given with their value; . = inactive.

SMILES	miR-122 inh
C[C@H]1CN([C@@H](C)CO)S(=O)(=O)c2ccc(C#Cc3ccncc3)cc2O[C@@H]1CN(C)C(=O)c1ccncc1	.
C[C@H](CO)N1C[C@H](C)[C@H](CN(C)C(=O)Nc2ccc(F)cc2)Oc2cc(C#CC3(O)CCCC3)ccc2S1(=O)=O	.
C[C@@H]1CN([C@@H](C)CO)S(=O)(=O)c2ccc(C#Cc3ccncc3)cc2O[C@@H]1CN(C)C(=O)Nc1ccc2c(c1)OCO2	43
C[C@H]1CN([C@@H](C)CO)C(=O)c2cc(-c3ccc(F)cc3)cnc2O[C@H]1CN(C)C(=O)c1ccccn1	.
Cc1ccc(S(=O)(=O)N(C)C[C@@H]2Oc3cc(C#CC4CCCC4)ccc3S(=O)(=O)N([C@@H](C)CO)C[C@H]2C)cc1	.
C/C=C/c1cnc2c(c1)C(=O)N([C@@H](C)CO)C[C@@H](C)[C@H](CN(C)C(=O)Nc1cccc(OC)c1)O2	.
CCC(=O)Nc1ccc2c(c1)OC[C@@H](C)N(C(=O)c1ccccn1)C[C@H](C)[C@@H](OC)CN(C)C2=O	.
CCC(=O)N(C)C[C@H]1Oc2cc(C#C[C@@H](C)O)ccc2S(=O)(=O)N([C@@H](C)CO)C[C@@H]1C	.
CCCNC(=O)N(C)C[C@H]1Oc2ncc(/C=C/c3ccccc3)cc2C(=O)N([C@@H](C)CO)C[C@H]1C	.
C[C@@H]1CN([C@H](C)CO)C(=O)c2cc(C#Cc3ccccc3)cnc2O[C@@H]1CN(C)Cc1ccccn1	.
CCC(=O)N1C[C@H](C)[C@H](OC)CN(C)C(=O)c2ccc(NC(=O)C3CCCCC3)cc2OC[C@@H]1C	.
CCCCNc1cc(C)nc(NCc2ccccc2)n1	41.0
Cc1noc(C)c1NC(=O)N(C)C[C@H]1Oc2ncc(C#CCC(C)C)cc2C(=O)N([C@@H](C)CO)C[C@H]1C	.
C[C@@H]1CN([C@@H](C)CO)C(=O)c2cc(-c3ccc(F)cc3)cnc2O[C@H]1CN(C)C(=O)c1ccccn1	.
COCC(=O)N1[C@H](CO)[C@H]2c3ccccc3N(C(=O)c3ccccc3F)C[C@H]21	44.2
C[C@@H]1CN([C@@H](C)CO)S(=O)(=O)c2ccc(C#Cc3ccncc3)cc2O[C@@H]1CN(C)C(=O)C1CCCCC1	.
CO[C@@H]1CN(C)C(=O)c2ccc(NC(C)=O)cc2OC[C@@H](C)N(S(C)(=O)=O)C[C@H]1C	.
CO[C@@H]1CN(C)C(=O)c2ccc(NC(=O)c3ccc(Oc4ccccc4)cc3)cc2OC[C@H](C)NC[C@@H]1C	36.6
CCNC(=O)Nc1ccc2c(c1)C(=O)N(C)[C@H]1CC[C@H](CC(=O)Nc3cccc(F)c3)O[C@@H]1CO2	66.7
C[C@@H]1CN([C@H](C)CO)S(=O)(=O)c2ccc(C#CCC3CCCC3)cc2O[C@@H]1CN(C)C(=O)c1ccccn1	.
CCC(=O)N(C)C[C@H]1Oc2ncc(C#C[C@@H](C)O)cc2C(=O)N([C@@H](C)CO)C[C@@H]1C	.
COCC#Cc1cnc2c(c1)C(=O)N([C@@H](C)CO)C[C@H](C)[C@@H](CN(C)C(=O)Cc1ccccc1)O2	.
COc1cccc(NC(=O)N(C)C[C@H]2Oc3cc(C#Cc4ccncc4)ccc3S(=O)(=O)N([C@@H](C)CO)C[C@@H]2C)c1	.
CN1C(=O)c2cc(NC(=O)Cc3cccs3)ccc2OC[C@@H]2O[C@@H](CC(=O)NCC3CCCCC3)CC[C@@H]21	.
CCC(=O)Nc1ccc2c(c1)OC[C@H](C)NC[C@H](C)[C@@H](OC)CN(C)C2=O	.
SMILES	miR-122 inh
CN1C(=O)c2cc(NC(=O)NCc3ccccc3)ccc2OC[C@@H]2O[C@@H](CC(=O)NCC3CCCCC3)CC[C@@H]21	.
COc1cccc(-c2cnc3c(c2)C(=O)N([C@H](C)CO)C[C@H](C)[C@H](CN(C)Cc2cccnc2)O3)c1	.
CCCNC(=O)N(C)C[C@@H]1Oc2cc(Br)ccc2S(=O)(=O)N([C@H](C)CO)C[C@@H]1C	.
CCC(=O)N1C[C@H](C)[C@@H](OC)CN(C)C(=O)c2ccc(NC(=O)C3CCCCC3)cc2OC[C@H]1C	.
COc1ccc2[nH]c(=O)c(COC(=O)c3ccco3)cc2c1	30.8
C[C@@H]1CN([C@H](C)CO)C(=O)c2cc(/C=C/c3ccccc3)cnc2O[C@@H]1CN(C)C(=O)c1cccnc1	.
CCCC#Cc1cnc2c(c1)C(=O)N([C@@H](C)CO)C[C@@H](C)[C@@H](CN(C)C(=O)C1CC1)O2	.
O=C1NC(=O)/C(=C\c2ccccc2OCc2ccc([N+](=O)[O-])cc2)N1	37.2
O=C(Nc1ccc(OC(F)F)cc1)Nc1cccc(C(F)(F)F)c1	44.1
COCC#Cc1ccc2c(c1)O[C@@H](CN(C)C(=O)C1CCCCC1)[C@@H](C)CN([C@H](C)CO)S2(=O)=O	.
COc1ccc(C(=O)Nc2ccc3c(c2)OC[C@H](C)N(C)C[C@H](C)[C@H](OC)CN(C)C3=O)cc1	.
C[C@H]1CN([C@@H](C)CO)C(=O)c2cc(C#Cc3ccccn3)cnc2O[C@@H]1CN(C)C(=O)CCN1CCCCC1	.
C[C@@H]1CN([C@@H](C)CO)S(=O)(=O)c2ccc(C#Cc3ccncc3)cc2O[C@H]1CN(C)C(=O)C1CCCCC1	.
O=C(Nc1ccccc1F)N1C[C@H]2[C@@H](c3ccccc31)[C@@H](CO)N2C(=O)c1ccc(F)cc1	.
C[C@@H]1CN([C@@H](C)CO)C(=O)c2cc(-c3ccc(C#N)cc3)cnc2O[C@H]1CN(C)CC1CCOCC1	.
CCC(=O)Nc1ccc2c(c1)OC[C@@H](C)N(C(=O)CN1CCOCC1)C[C@H](C)[C@H](OC)CN(C)C2=O	.
C[C@H](CO)N1C[C@H](C)[C@@H](CN(C)Cc2ccccc2C(=O)O)Oc2cc(-c3ccccc3)ccc2S1(=O)=O	.
COc1cccc(C#Cc2ccc3c(c2)O[C@H](CN(C)C(C)=O)[C@H](C)CN([C@H](C)CO)S3(=O)=O)c1	.
COc1ccc(N2CCc3c(C)nc4c(OC)cc(OC)cc4c32)c(OC)c1	46.9
COc1ccc(C#Cc2cnc3c(c2)C(=O)N([C@H](C)CO)C[C@H](C)[C@H](CN(C)CC2CCOCC2)O3)cc1	.
C[C@H]1CN([C@@H](C)CO)S(=O)(=O)c2ccc(-c3cccc(C#N)c3)cc2O[C@@H]1CN(C)Cc1ccccn1	.
CCN(Cc1ccccc1)C(=O)c1[nH]c2ccc(OC)cc2c1C	.
C[C@H](CO)N1C[C@H](C)[C@H](CN(C)Cc2cccnc2)Oc2cc(C#C[C@@H](C)O)ccc2S1(=O)=O	.
C[C@H]1CN([C@@H](C)CO)C(=O)c2cc(/C=C/c3ccccc3)cnc2O[C@@H]1CN(C)Cc1ccccc1F	.
CCC(=O)N(C)C[C@H]1Oc2ncc(C#C[C@H](C)O)cc2C(=O)N([C@H](C)CO)C[C@H]1C	.
CN1C(=O)c2cc(NC(=O)Cc3cccs3)ccc2OC[C@@H]2O[C@H](CC(=O)NCc3ccc(-c4ccccc4)cc3)CC[C@@H]21	.
C[C@H]1CN([C@@H](C)CO)C(=O)c2cc(C#Cc3ccc(F)cc3)cnc2O[C@H]1CN(C)C(=O)c1ccccc1F	.
CCCNC(=O)N1C[C@H]2[C@@H](c3ccccc31)[C@@H](CO)N2Cc1ccc(F)cc1	.
